Data: PubChem BioAssay
Unmarked numbers belong to inactive results. The rule behind the calls is not given here.

assay: blockers of DNA damage checkpoint Chk1 activation – imaging, HeLa, hydroxyurea, phospho-Chk1 nuclear intensity, primary screen (AID 1187); details: hydroxyurea-induced phospho-Chk1 immunofluorescence imaging, higher = more signal; note: test concentration not given here

SMILES	z-score
COCC(=C=CC[C@H](O)c1ccc(OCCO)cc1)C[C@H](O)COCc1ccccc1	0.19
O=C1NC(=O)C2C1C=CC(C(O)c1cc(C(F)(F)F)cc(C(F)(F)F)c1)N2Nc1ccc(Cl)cc1Cl (stereo not given)	1.26
COC(=O)[C@H](Cc1ccccc1)N1CC(/C=C/C2CC2)=C[C@@H]1[C@@H](O)Cc1ccccc1	-0.713
NC(=O)NCC#Cc1ccc2c(c1)[C@]1(C(=O)N2)[C@H](C(=O)Nc2nc3ccccc3s2)[C@H]2C(=O)O[C@H](c3ccccc3)[C@H](c3ccccc3)N2[C@@H]1c1ccc(O)cc1	0.194
O=C1O[C@@H](c2ccccc2)[C@@H](c2ccccc2)N2[C@@H](c3ccc(O)cc3)[C@]3(C(=O)Nc4ccc(C#CC5=CCCCC5)cc43)[C@@H](C(=O)N3CCN(c4ncccn4)CC3)[C@H]12	-0.0223
CC(=O)NCCCC[C@@H]1NC(=O)[C@@H]2C[C@H](C(=O)O)[C@H](c3ccc(O)cc3)N2C1=O	0.202
COc1cc(CO)cc(I)c1O[C@H]1C=C(C(=O)NCCO)C[C@@H](NCc2ccccc2F)[C@@H]1O	0.959
O=C1NCC(=O)N2[C@@H]1C[C@@H](C(=O)O)[C@H]2c1ccc(O)cc1	0.0565
COC(=O)[C@@]1(Cc2ccc(F)cc2)[C@H]2c3cc(C(=O)N4CCCC4)n(CCF)c3C[C@H]2CN1C(=O)c1ccccc1	-0.593
C[C@]1(C(=O)O)c2ccccc2C(=O)N(Cc2ccccc2)[C@H]1c1ccc(CO)cc1	0.194
CCOC(=O)C[C@H]1[C@H](OC(=O)c2ccc(-c3ccccc3)cc2)[C@@H](NC(=O)C2CCCCC2)c2cc(OCCCO)ccc2N1C(=O)c1ccccc1	0.0385
O=C1O[C@@H](c2ccccc2)[C@@H](c2ccccc2)N2[C@@H](c3ccccc3OCCO)[C@]3(C(=O)Nc4ccccc43)[C@@H](C(=O)NC[C@H](O)c3ccccc3)[C@H]12	-0.169
C=CC1c2cc(O)c(OC)cc2CCN1Cc1sc2ccccc2c1Cl (stereo not given)	-0.0459
CC(C)CN1C(=O)[C@@]2(c3ccc([N+](=O)[O-])cc3)CC(=O)N(CC34CC5CC(CC(C5)C3)C4)[C@@H]2c2ccc(CO)cc21	-0.164
COCCOC(=O)N1C(=O)[C@@]2(c3cc(C#Cc4ccc(OC)cc4)ccc31)[C@H](C(=O)N1CCN(c3ncccn3)CC1)[C@H]1C(=O)O[C@H](c3ccccc3)[C@H](c3ccccc3)N1[C@@H]2c1ccccc1OCCO	-0.0377
CCOC(=O)C[C@H]1[C@H](OC(=O)Cc2ccc3c(c2)OCO3)[C@@H](NC(=O)Cc2ccc(OC)cc2)c2cc(OCCCO)ccc2N1C(=O)c1ccccc1	-0.165
[N-]=[N+]=Nc1ccccc1C[C@]1(C(=O)NCc2ccccc2)N=C(c2ccc(OCCCO)cc2)O[C@H]1c1ccccc1	0.176
COC(=O)Cn1c(C(=O)N2CCCC2)cc2c1C[C@H]1CN(C(=O)c3ccccc3)[C@@](Cc3ccc(F)cc3)(C(=O)OC)[C@@H]21	-1.37

SMILES	z-score
COc1ccc(NN2C(C(O)c3ccco3)C=CC3C(=O)N(C4CCCCC4)C(=O)C32)cc1 (stereo not given)	-0.504
CCCCN1CC=CC23O[C@@H]4C=CCOC(=O)[C@@H]4[C@H]2C(=O)N(C(C)CO)[C@@H]3C1=O (stereo not given in full)	-0.392
COc1ccc(NC(=O)O[C@H]2[C@H](OC(=O)Nc3ccc4c(c3)OCO4)[C@@H](OC(=O)Nc3ccc4c(c3)OCO4)[C@@H](OC)O[C@@H]2CO)cc1	0.419
C=CCN1C(=O)[C@]2(CC=C)N=C(c3ccc(OCCCO)cc3)O[C@@H]2c2ccccc21	0.169
CC1CC/C=C\[C@H]2OC34C=CCN(C(C)C)C(=O)[C@H]3N(CCCCCO)C(=O)[C@@H]4C2C(=O)O1 (stereo not given in full)	0.532
COC(=O)[C@@]1(Cc2ccccc2)[C@H]2c3cc(C(=O)N4CCCC4)n(Cc4ccsc4Br)c3C[C@H]2CN1C(=O)c1ccccc1	0.498
NCCCCCNC(=O)[C@@H]1C[C@@H]2C(=O)N[C@@H](CCCCN)C(=O)N2[C@@H]1c1cccc(OCCO)c1	-0.0136
CCOC(=O)C1=CC[C@@H](c2ccc([N+](=O)[O-])cc2)N(S(=O)(=O)c2ccc(C)cc2)[C@H]1c1ccccc1	-0.3
CC(C)c1ccc(NN2C(C(O)c3ccco3)C=CC3C(=O)N(c4ccccc4)C(=O)C32)cc1 (stereo not given)	-1.03
COC1(C)CN(Cc2ccccc2Br)[C@H](/C=C/c2ccccc2)[C@H](Cc2ccccc2)O1 (stereo not given in full)	-2.34
CC=CC(O)C1C=CC2C(=O)N(C)C(=O)C2N1N1CCCCC1 (stereo not given)	-0.297
CCOC(=O)C1=CC[C@@H](c2cc(Cl)ccc2Cl)N(S(=O)(=O)c2ccc(C)cc2)[C@H]1c1ccc(OC)cc1	-0.611
C=C(CCCC)C(=O)CC[C@@H](OC(=O)c1ccccc1-c1ccccc1C(=O)O)c1cccc(OCCO)c1	0.408
CC(C)(C)OC(=O)CC[C@@]1(C(=O)O)N=C(c2ccc(OCCCO)cc2)O[C@@H]1c1ccccc1CN=[N+]=[N-]	-0.0647
O=C1C[C@]2(c3ccc([N+](=O)[O-])cc3)C(=O)N(Cc3ccccc3)c3cc(CO)ccc3[C@H]2N1CC12CC3CC(CC(C3)C1)C2	-0.785
O=C(CS)NCCCCCCNC(=O)[C@@H]1C[C@@H]2C(=O)N3CCC[C@H]3C(=O)N2[C@@H]1c1cccc(OCCO)c1	-0.971
CN(C)CCCCNC(=O)[C@H]1C[C@H]2C(=O)N[C@@H](CCCCN(C)C)C(=O)N2[C@H]1c1cccc(OCCO)c1	0.217
